Results with a measured potency or affinity are listed apart.
How the values were obtained:
Staphylococcus aureus = settings: Concentration 32 ug.mL-1;; ASSAY_TEST Inhibition of Bacterial Growth; detection method Absorption (OD600); MEDIA CAMHB; plate type 384well; NBS; CORNING #3640; time 18 hr
Escherichia coli = settings: Concentration 32 ug.mL-1;; ASSAY_TEST Inhibition of Bacterial Growth; detection method Absorption (OD600); MEDIA CAMHB; plate type 384well; NBS; CORNING #3640; time 18 hr

Row | Structure (SMILES) | Inhibition (Staphylococcus aureus) | Inhibition (Escherichia coli)
1 | Cc1cc(Nc2ccc(F)cc2)nc2nn(CCc3ccccc3)c(=O)n12 | 4.62% | -5.44%
2 | CCOc1ccc(-n2ccn3c(SCC#N)nnc3c2=O)cc1 | 8.92% | 2.37%
3 | Cc1ccccc1Oc1nccn2c(=O)n(CC(=O)Nc3ccccc3C(F)(F)F)nc12 | 10.19% | 1.35%
4 | CC(=O)c1ccc(NC(=O)Cn2nc3ccc(-c4ccc(C)cc4)nn3c2=O)cc1 | 10.69% | -3.43%
5 | COC(=O)c1ccccc1NC(=O)Cn1nc2c3sc(N4CCCC4)nc3ncn2c1=O | 6.17% | -6.93%
6 | Cc1ccc(Oc2nccn3c(=O)n(CC(=O)NCc4ccccc4Cl)nc23)cc1 | 12.36% | -4.03%
7 | CCc1ccc(N(Cc2cccc(OC)c2)S(=O)(=O)c2cccn3cnnc23)cc1 | 17.37% | 2.31%
8 | Cc1ccc(NC(=O)Cn2nc3c(Oc4ccccc4)nccn3c2=O)c(Cl)c1 | 0.38% | -2.7%
9 | COC(=O)c1ccc(NC(=O)Cn2nc3c4cc(-c5ccc(OC)cc5)nn4ccn3c2=O)cc1 | 11.91% | 3.86%
10 | O=C(CSc1nnc2c(=O)n(-c3cccc(F)c3)ccn12)c1ccc(F)cc1 | 5.39% | 1.51%
11 | CC(C)c1nnc2c(=O)n(CC(=O)Nc3cccc(Cl)c3)c3ccccc3n12 | 5.77% | -3.24%
12 | Cc1ccc(-n2ccn3c(=O)n(Cc4ccccc4Cl)nc3c2=O)cc1C | 0.51% | -7.32%
13 | CCCCOc1ccc(-c2cc3c4nnc(SCC(=O)NCc5ccc(OC)cc5)n4ccn3n2)cc1 | -2.43% | -7.34%
14 | Cc1ccc(-c2ccc3nn(Cc4nc(-c5ccc(OC(F)(F)F)cc5)no4)c(=O)n3n2)cc1 | 8.38% | -3.94%
15 | CCc1cccc(NC(=O)Cn2nc3ccc(SC(C)(C)C)nn3c2=O)c1 | 9.57% | -1.32%
16 | Cc1cc2nn(CC(=O)Nc3ccccc3F)c(=O)n2c(Nc2ccc(C)c(F)c2)n1 | -7.63% | -14.62%
17 | COc1ccc(CNC(=O)Cn2nc3c(N4CCOCC4)nccn3c2=O)cc1 | 22.13% | 3.1%

Row | Structure (SMILES) | Inhibition (Staphylococcus aureus) | Inhibition (Escherichia coli)
18 | Cc1ccc(-c2ccc3nn(Cc4ccc5c(c4)OCO5)c(=O)n3n2)cc1C | -7.66% | -8.33%
19 | O=C(Cn1nc2c(N3CCOCC3)nccn2c1=O)NCc1cccc(C(F)(F)F)c1 | 16.25% | -1.74%
20 | COc1ccc(N(Cc2ccc(OC)c(F)c2)S(=O)(=O)c2ccc3nncn3c2)cc1 | 2.98% | -0.06%
21 | N#CCn1nc2n(Cc3ccccc3)c(=O)c3ccccc3n2c1=O | 14.89% | 2.96%
22 | Cc1ccc(NC(=O)Cn2nc3ccc(-c4ccccc4)nn3c2=O)cc1 | 2.61% | -12.45%
23 | COc1ccccc1-n1ccn2c(SCc3ccccc3F)nnc2c1=O | 11.33% | -2.76%
24 | CCOc1ccc(NC(=O)Cn2nc3c(SCc4ccc(Cl)cc4)nccn3c2=O)cc1 | -1.92% | -9.96%
25 | CCc1ccc(NC(=O)Cn2nc3n(Cc4cccs4)c(=O)c4sccc4n3c2=O)cc1 | -0.38% | 5.1%
26 | COc1ccc(NC(=O)Cn2nc3c(Oc4ccc(C)cc4)nccn3c2=O)cc1Cl | -1.59% | -3.22%
27 | O=C(Cn1nc2ccc(SC3CCCCC3)nn2c1=O)Nc1ccc(F)c(F)c1 | -4.22% | -6.38%
28 | Cc1cc(NC(=O)Cn2c(=O)c3nnc(C(C)C)n3c3ccccc32)ccc1Br | 13.77% | 0%
29 | COc1ccc(-c2cc3c4nnc(CCC(=O)NCc5ccccc5Cl)n4ccn3n2)cc1 | 0.8% | -2.58%
30 | O=C(Cn1nc2c(N3CCN(c4ccccc4)CC3)nccn2c1=O)Nc1ccc2c(c1)OCO2 | 13.69% | 0.21%
31 | Cc1cc(C)c(NC(=O)Cn2nc3c4c5c(sc4ncn3c2=O)CCCC5)c(C)c1 | 8.81% | -5.83%
32 | Cc1nnc2c(S(=O)(=O)N(Cc3ccccc3F)c3ccc(C(C)C)cc3)cccn12 | 11.33% | -2.7%
33 | Cc1ccc(NC(=O)CSc2nc3ccccc3n3c(C)nnc23)cc1C | -20.91% | -12.4%
